Values joined by “and” are separate entries in the source; they are usually repeats but may differ in a detail not shown here. Equal values may be shown once. Records with an inconclusive call do not appear. Unmarked numbers belong to inactive results. Active and inactive are the calls of the source. Calls follow the shape of the dose curve; as a rule, active = well fitted curve in the direction sought with a large enough effect; inconclusive = small, poorly fitted or top-dose-only effect, or another doubt; inactive = no such curve, though single readings can be large; an effect the other way counts as inactive or inconclusive.

Experiment [1] can be described thus: Viability qHTS for spleen associated tyrosine kinase inhibitor (SYKi) naive MV4-11 cells (AID 1963823). Also: nearly all actives have a fitted effect of over 40% in size. Also: potency is read from the fitted curve at half-maximal effect. The procedure, abridged: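 Seeding of 500 SYKi-naive MV4-11 cells per well onto pre-dispensed compounds preceded a 72 hr incubation at 37 C. Luminescent CellTiter-Glo signal, read after 10 min at room temperature, reflected viable cells.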
Experiment [2] can be described thus: Viability qHTS for spleen associated tyrosine kinase inhibitor (SYKi) drug resistant MV4-11 cells (AID 1963824). Also: nearly all actives have a fitted effect of over 35% in size. Also: potency is read from the fitted curve at half-maximal effect. The method, boiled down: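 CellTiter-Glo luminescence, read 10 min after reagent addition, reports viability after a 72 hr compound exposure. Cells are an MV4-11 line made resistant to SYK inhibition, seeded at 500 per well onto compound-containing plates.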

Experiment [3] in a line: Quantitative highthroughput screen to assess conditional lethalithy of NOMO1 cells grown in RPMI1640 with dialyzed fetal bovine serum (RPMI+ds) (AID 1963877). Also: nearly all actives have a fitted effect of over 30% in size. Also: potency is read from the fitted curve at half-maximal effect.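 As to Viability: series mostly up to about 46 µM; 100% = DMSO control wells and 0% = empty wells.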 The method, boiled down: (§1)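 Each medium arm—HPLM with 10% dialyzed FBS, or RPMI1640 with 5 mM glucose and 10% untreated or dialyzed FBS—was screened against an 11-point, 3-fold compound titration for 48 h at 37 °C, with CellTiter-Glo luminescence as endpoint.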

Experiment [4] is described as follows: Quantitative highthroughput screen to assess conditional lethalithy of NOMO1 cells grown in Human Plasma-Like Medium with dialyzed fetal bovine serum (HPLM+ds) (AID 1963878). Also: nearly all actives have a fitted effect of over 35% in size. Also: potency is read from the fitted curve at half-maximal effect.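 As to Viability: 100% = DMSO wells and 0% = empty wells on each plate.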 The method, boiled down:
as §1

A short description of experiment [5]: Quantitative highthroughput screen to assess conditional lethalithy of P12 Ichikawa cells grown in Human Plasma-Like Medium with dialyzed fetal bovine serum (HPLM+ds) (AID 1963879). Also: nearly all actives have a fitted effect of over 35% in size. Also: potency is read from the fitted curve at half-maximal effect. As to Viability: series mostly up to about 46 µM. To be noted: Potency: viability. The method, boiled down:
as §1

The nature of experiment [6]: Quantitative highthroughput screen to assess conditional lethalithy of SEM cells grown in RPMI1640 with dialyzed fetal bovine serum (RPMI+ds) (AID 1963884). Also: nearly all actives have a fitted effect of over 35% in size. Also: potency is read from the fitted curve at half-maximal effect.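 As to Viability: series mostly up to about 46 µM; 100% = DMSO control wells and 0% = empty wells without cells.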 The procedure, abridged:
as §1

The nature of experiment [7]: Cellular viability qHTS for adrenocortical cancer (ACC) cell line SW-13 (AID 1963989). Also: nearly all actives have a fitted effect of over 65% in size. Also: potency is read from the fitted curve at half-maximal effect.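 As to activity (max response): cells grown in serum-free medium with ITS supplement; % is scaled to controls: 0 for no effect and ±100 for the full control effect.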 To be noted: SW-13 ACC cells viability, CellTiter-Glo, 48 h; activity (max response): active compounds read low. The method, boiled down: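 48 h treatment, SW-13 in ITS/DMEM serum-free; doses up to 46 uM; readout CellTiter-Glo luminescence; curve fit four-parameter logistic.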
The nature of experiment [8]: Quantitative highthroughput screen to assess conditional lethalithy of NOMO1 cells grown in RPMI1640 with untreated serum (RPMI+s) (AID 1963876). Also: nearly all actives have a fitted effect of over 35% in size. Also: potency is read from the fitted curve at half-maximal effect.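 As to Viability: 100% = DMSO wells and 0% = empty wells without cells.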 The method, boiled down:
as §1

The nature of experiment [9]: Cellular viability qHTS for adrenocortical cancer (ACC) cell line NCI-H295R (AID 1963990). Also: nearly all actives have a fitted effect of over 60% in size. Also: potency is read from the fitted curve at half-maximal effect. The method, boiled down:
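Compound titrations (up to 46 uM final) are applied to NCI-H295R cultures for 48 h at 37C. Viable cell number is estimated by CellTiter-Glo signal, normalised to DMSO and doxorubicin controls.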

Experiment [10] can be described thus: Quantitative highthroughput screen to assess conditional lethalithy of SEM cells grown in RPMI1640 with unreated serum (RPMI+s) (AID 1963883). The procedure, abridged: as §1
The nature of experiment [11]: Quantitative highthroughput screen to assess conditional lethalithy of P12 Ichikawa cells grown in RPMI1640 with untreated serum (RPMI+s) (AID 1963881). Also: nearly all actives have a fitted effect of over 35% in size. Also: potency is read from the fitted curve at half-maximal effect.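 As to Viability: series mostly up to about 46 µM; 100% = DMSO wells and 0% = empty wells without cells.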 The note with it: Potency: viability. The method, boiled down: as §1
A short description of experiment [12]: Quantitative highthroughput screen to assess conditional lethalithy of P12 Ichikawa cells grown in RPMI1640 with dialyzed fetal bovine serum (RPMI+ds) (AID 1963880). To be noted: Potency: P12-Ichikawa viability. The procedure, abridged:
as §1

For `N#CC(O[C@@H]1O[C@H](CO)[C@@H](O)[C@H](O)[C@H]1O)c1ccccc1` (stereo partly drawn), the Potency entry in [1] and in experiment [2] was “inactive” each time.

As for `COC1CC(OC2CCC3(C=O)C(CCC4C3CCC3(C)C(C5=CC(=O)OC5)CCC43O)C2)OC(C)C1OC1OC(CO)C(O)C(O)C1O` (stereo not drawn), the Potency in experiment [1] is 86.2 nM (active); in [2], 54.4 nM (active).

Take `COC(=O)C12C(=O)C(C)(O)C(=O)C1(C)C(C)=CC1C34CCC(OC3=O)C(C)(CO)C4CCC12C` (stereo not drawn): the Potency result in [1] and in [2] was “inactive” each time.

For the compound `Cc1c(N2C(=O)[C@@H]3[C@H](O)CCN3C2=O)ccc(C#N)c1Cl`, the Potency entry in experiment [1] and in experiment [2] was “inactive” throughout.

As for `CC[C@@]1(O)C(=O)OCc2c1cc1n(c2=O)Cc2cc3ccccc3nc2-1`, the Potency in experiment [1] was 23.5 nM (active); in [2] it was 23.5 nM (active); in experiment [3], 66.2 nM (active); in experiment [4], 66.2 nM (active); in experiment [5] it was 29.6 nM (active); in experiment [6] it was 26.4 nM (active). Further, in experiment [7], the Potency is 126 nM (active).

In the case of `CN1C(=O)COc2c(C(=O)NC3CN4CCC3CC4)cc(Cl)cc21` (stereo not drawn), the Potency entry in experiment [1], in [2], in experiment [8], in [5], in [6] and in experiment [9] was “inactive” throughout. In addition, in [7], the activity (max response) is 0.49% and -6.93%.

On to `CNCC(O)c1ccc(O)cc1` (stereo not drawn), for which the Potency result in experiment [1], in experiment [2], in [8], in experiment [4], in experiment [6] and in [9] was “inactive” throughout. Also, the activity (max response) in experiment [7] was -3.15% and -7.74%.

Consider `Cc1sc2c(c1C)C(c1ccc(Cl)cc1)=N[C@@H](CC(=O)OC(C)(C)C)c1nnc(C)n1-2`, for which the Potency is 105 nM (active) in experiment [1]; 118 nM (active) in experiment [2]; 372 nM (active) in experiment [3]; 418 nM (active) in experiment [4]; 1660 nM (active) in experiment [5]; 235 nM (active) in experiment [10]. Also, the results for the Potency in [6] and in experiment [9] were 209 nM (active) and 3980 nM (active), respectively.

With `C[C@H]1O[C@@H](O[C@H]2C[C@@H](O)[C@]3(CO)C4C(CC[C@]3(O)C2)[C@@]2(O)CC[C@H](C3=CC(=O)OC3)[C@@]2(C)C[C@H]4O)[C@@H](O)[C@@H](O)[C@H]1O` (stereo partly drawn), the values for the Potency in experiment [1] and in [2] were 172 nM (active) and 122 nM (active), respectively.

Consider `CC[C@@]1(O)C(=O)OCc2c1cc1n(c2=O)Cc2cc3c(OC)cccc3nc2-1`, for which the Potency was 14.3 nM (active) in [1] and 11.4 nM (active) in experiment [2].

For `COc1cccc(NCC(F)Cn2c3ccc(Br)cc3c3cc(Br)ccc32)c1` (stereo not drawn), the Potency in experiment [1] and in [2] was 2060 nM (active) each time.

For `O=C(O)c1nn(Cc2ccc(Cl)cc2Cl)c2ccccc12`, the Potency result in [1], in experiment [2], in [8], in experiment [3], in experiment [11] and in experiment [6] was “inactive” each time. Moreover, the Potency result in experiment [9] is “inactive”. Moreover, the activity (max response) in [7] is 8.06% and -12.7%.

Consider `COc1cc(OC)c(OC)cc1C=O`, for which the Potency entry in experiment [1], in experiment [2], in experiment [8], in [3], in experiment [11] and in experiment [6] was “inactive” throughout. Also, the activity (max response) in [7] is 8.71%.

With `C=CCC1=C(C)C(OC(=O)C2C(C=C(C)C)C2(C)C)CC1=O` (stereo not drawn), the Potency in [1] is 5450 nM (active); in experiment [2], 9690 nM (active).

For `Cc1[nH]nc2ccc(-c3cncc(OC[C@@H](N)Cc4c[nH]c5ccccc45)c3)cc12`, the Potency in experiment [1] was 46.8 nM (active); in experiment [2] it was 65.1 nM (active) and 105 nM (active); in experiment [8] it was 1180 nM (active); in experiment [4], 526 nM (active); in [11], 1480 nM (active); in experiment [10], 590 nM (active). Also, the Potency in [6] is 418 nM (active); in [7] it was 708 nM (active); in [9] it was 2240 nM (active).

Consider `O=C(NCCN1CCC2(CC1)C(=O)NCN2c1cccc(F)c1)c1ccc2ccccc2c1`, for which the Potency is 9200 nM (active) in [1] and 5800 nM (active) in experiment [2].

For `CC(=O)O[C@@H]1[C@H]2CC[C@H]3[C@@](C)(O)[C@@H]4C[C@H](O)C(C)(C)[C@@]4(O)[C@H](O)C[C@@]13C[C@@]2(C)O`, the Potency entry in [1] and in [2] was “inactive” throughout.

For `COc1cc2c(cc1OC)[C@@]13CCN4CC5=CCO[C@H]6CC(=O)N2[C@H]1[C@H]6[C@H]5C[C@H]43`, the Potency entry in [1] and in [2] was “inactive” throughout.

On to `Cc1ncc(OC[C@@]2(c3cccc(F)c3)C[C@H]2C(=O)Nc2ccc(F)cn2)c(C)n1`, for which the Potency entry in experiment [1], in experiment [2], in [8], in [3], in experiment [4] and in [6] was “inactive” in each case. Besides, in experiment [9], the Potency entry is “inactive”. Further, the activity (max response) in experiment [7] is 7.8%.

In the case of `O=C1CN=C(c2ccccc2Cl)c2cc(Br)ccc2N1`, the Potency entry in [1] and in experiment [2] was “inactive” each time.

As for `C=C(C)C(=O)O[C@H]1[C@@H]2[C@H](C)C(=O)O[C@@H]2C[C@@H](C)[C@@H]2C=CC(=O)[C@]21C`, the Potency in [1] is 1430 nM (active); in experiment [2], 1140 nM (active).

Turning to `O=P1(NCCCl)OCCCN1CCCl` (stereo not drawn), the Potency entry in experiment [1], in experiment [2], in [8], in [3], in experiment [12] and in [9] was “inactive” throughout. Also, the Potency is 14800 nM (active) in experiment [10] and 20900 nM (active) in experiment [6]. The activity (max response) in experiment [7] was 17.4% and 1.23%.

For the compound `CC(C)(O)/C=C/C(=O)[C@](C)(O)[C@H]1[C@H](O)C[C@@]2(C)[C@@H]3CC=C4[C@@H](C=C(O)C(=O)C4(C)C)[C@]3(C)C(=O)C[C@]12C`, the Potency in experiment [1] was 59.6 nM (active); in experiment [2], 37.6 nM (active).

For the compound `N[C@@H](Cc1ccc(N(CCCl)CCCl)cc1)C(=O)O`, the Potency is 10.6 µM (active) and 833 nM (active) in experiment [1]; 7.5 µM (active) and 742 nM (active) in experiment [2]; 10500 nM (active) in [8]; 9350 nM (active) in experiment [3]; 7430 nM (active) in experiment [4]; 10500 nM (active) in [5]. In addition, in experiment [9], the Potency was 28200 nM (active). For the same compound, the activity (max response) in [7] is -19.4%.

Regarding `O=C(O)c1ccnc2cc(C(OCCN3CCCCC3)c3ccccc3Cl)[nH]c12` (stereo not drawn), the Potency entry in [1] and in [2] was “inactive” each time.
